From PubChem BioAssay AID588519 (ICCB-Longwood Screening Facility, Harvard Medical School, 2011) come the findings set out here.

The target of this test is Genome polyprotein (Poliovirus type 1 (strain Mahoney)) (UniProt P03300). Kind of test: inhibitors of poliovirus polymerase RNA elongation – biochemical, fluorescence polarization, total intensity, primary screen (AID 588519). For z-score: compound at 16.7 µg/mL. Conditions: stronger effect = lower value; for % elongation: compound at 16.7 µg/mL; for z-score: measured here: FP z-score. On the technique in general: Fluorescence polarisation rises when a labelled molecule tumbles more slowly, as on binding a larger partner.

[1] abbreviates: measured here: total intensity read-out.

Structures are written as SMILES. Screen size: about 150,000 compounds; about 1,000 (0.67%) were called active. Cut-off read from the data, not from the text of the source: active = % elongation below about 90%; inactive = the rest, inconclusive results apart. For the sample, actives were picked, then their nearest neighbours and some compounds at random.

Sequence of Genome polyprotein (Poliovirus type 1 (strain Mahoney)) (P03300 1749-2209 limits assumed): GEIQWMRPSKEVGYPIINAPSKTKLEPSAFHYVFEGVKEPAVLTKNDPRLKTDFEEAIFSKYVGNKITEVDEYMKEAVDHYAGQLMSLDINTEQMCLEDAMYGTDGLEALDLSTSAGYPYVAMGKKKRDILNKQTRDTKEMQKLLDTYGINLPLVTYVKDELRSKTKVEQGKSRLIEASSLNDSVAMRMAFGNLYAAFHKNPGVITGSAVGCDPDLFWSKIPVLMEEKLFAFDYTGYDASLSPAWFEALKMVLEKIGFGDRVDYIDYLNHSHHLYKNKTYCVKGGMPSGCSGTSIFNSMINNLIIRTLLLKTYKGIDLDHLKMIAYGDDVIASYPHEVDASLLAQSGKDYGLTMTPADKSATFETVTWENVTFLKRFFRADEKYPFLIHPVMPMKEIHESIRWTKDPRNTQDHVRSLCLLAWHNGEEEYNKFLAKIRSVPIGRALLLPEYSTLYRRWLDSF

On to `CCOc1ccc(NC(=O)c2c(NCc3cccc(OC)c3OC)sc3c2CCC3)cc1`, for which the % elongation is 108% (inactive) and the z-score is 0.4. Moreover, under setting [1], the % elongation came to 114%.
As to `O=C(CSc1nc2c(c(=O)[nH]1)CN(Cc1ccc3c(c1)OCO3)CC2)Nc1cc(F)ccc1F`, the % elongation is 108% (inactive) and the z-score worked out at 0. Also, the % elongation under setting [1] is 107%.
On the same counts, the results for `N#Cc1cnn(-c2nc3ccccc3[nH]2)c1N` are 105% (inactive), 0.3 and 104%.
For `O=C(CSc1nnnn1-c1ccccc1)NCCC12CC3CC(CC(C3)C1)C2`, the % elongation was 102% (inactive) and the z-score worked out at -0.1. Moreover, the % elongation under setting [1] worked out at 107%.
On the same counts, the results for `N#Cc1ccc(COC(=O)Cc2noc3ccccc23)cc1` are 109% (inactive), 0.7 and 104%.
On the same counts, the results for `O=C(CSc1nnc(-c2ccncc2)n1-c1ccccc1)Nc1ccccc1` are 100% (inactive), -0.8 and 96%.
On the same counts, the results for `COc1ccc2c(c1)Cc1sc(NC(=O)c3ccccc3Br)nc1-2` are 59% (active), -7.3 and 63%.
Take `COC(=O)c1sc(C)cc1OC(=O)c1ccc(OC)cc1`: the % elongation was 99% (inactive) and the z-score was found to be -0.2. Besides, the % elongation under setting [1] was found to be 100%.
Regarding `COC(=O)c1cc(-c2cccs2)nc2ccccc12`, the % elongation is 101% (inactive) and the z-score is -0.1. Besides, under setting [1], the % elongation amounted to 101%.
On the same counts, the results for `COC(=O)c1cc(N2CCNCC2)nc2ccccc12` are 88% (active), -1.4 and 88%.
On the same counts, the results for `Cc1cc(N2CCNCC2)nc(C)n1` are 102% (inactive), 0.1 and 102%.
On the same counts, the results for `Cc1ccc2oc(=O)c3cc(C(=O)NC4CCCC4)sc3c2c1` are 104% (inactive), 0.9 and 98%.
`C#CCN1CCS(=O)(=O)CC1`: the % elongation is 100% (inactive) and the z-score came out at -0.3. In addition, the % elongation under setting [1] came out at 103%.
On the same counts, the results for `CCN(CC(=O)Nc1ccc(S(=O)(=O)N2CCCC2)cc1)CC(=O)Nc1cccc(OC)c1` are 89% (active), -1.2 and 88%.
On the same counts, the results for `COc1ccc(O)c(C(=O)c2cnn(C(=O)c3ccc4c(=O)n5c(nc4c3)CCC5)c2)c1` are 104% (inactive), 0.1 and 108%.
As for `CCOc1ccccc1CNC(=O)Cn1ncc2c([nH]c3ccccc32)c1=O`, the % elongation is 102% (inactive) and the z-score came to -0.4. Also, the % elongation under setting [1] was found to be 103%.
On the same counts, the results for `Cc1ccc2nc(C)c3c(c2c1)N(c1ccccc1)CC3` are 89% (active), -2.3 and 89%.
On the same counts, the results for `CC(=O)Nc1ccc(NC(=O)C(C)OC(=O)Cc2c[nH]c3ccccc23)cc1` (stereo not drawn) are 105% (inactive), 0 and 108%.
On the same counts, the results for `Cn1cccc1C(=O)Nc1nccs1` are 111% (inactive), 0.9 and 116%.
Turning to `C=CCn1c(SCC#N)nc2c(c1=O)C1(CCCCC1)Cc1ccccc1-2`, the % elongation is 102% (inactive) and the z-score is 0.1. Moreover, the % elongation under setting [1] is 103%.
On the same counts, the results for `CCN1CCN(C(=O)C2CCCCC2C(=O)O)CC1` (stereo not drawn) are 102% (inactive), 0 and 103%.
With `Nn1c(SCC(=O)Nc2ccc(S(=O)(=O)N3CCCC3)cc2)nnc1-c1ccccc1`, the % elongation was 76% (active) and the z-score was -5.5. Besides, the % elongation under setting [1] is 80%.
On the same counts, the results for `O=C(CSc1nnc2ccccn12)c1ccccc1` are 101% (inactive), 0.1 and 103%.
On the same counts, the results for `O=C(O)/C(=C/C(=O)c1ccccc1)Nc1ccc(OC(F)(F)F)cc1` are 103% (inactive), 0 and 111%.
Turning to `CCn1c(=O)c(=O)n(CC)c2cc(N3CCCCC3)c(NC(=O)c3cccc(F)c3)cc21`, the % elongation was 104% (inactive) and the z-score came out at -0.3. The % elongation under setting [1] came to 107%.
On the same counts, the results for `O=C(O)CSc1nnc(-c2ccccc2)n1-c1ccccc1` are 101% (inactive), -0.2 and 102%.
On the same counts, the results for `CCN(CC)CCN1COc2c(cc(Cl)c3cccnc23)C1` are 84% (active), -5.8 and 80%.
On the same counts, the results for `O=C1CCCCCN1Cc1nnc(SCN2C(=O)c3ccccc3C2=O)n1-c1ccccn1` are 106% (inactive), 0.4 and 100%.
Turning to `CC(C)(C)c1ccc(C(=O)NCCn2c(N)c(C#N)c3nc4ccccc4nc32)cc1`, the % elongation was 107% (inactive) and the z-score was 0.5. In addition, under setting [1], the % elongation stood at 112%.
Turning to `O=C1c2ccccc2C(=O)N1CC1OCc2ccccc2CO1`, the % elongation was 103% (inactive) and the z-score was 0.3. Further, the % elongation under setting [1] came out at 110%.
On the same counts, the results for `Clc1nc2ccccc2c(N2CCCCC2)c1CNC1CC1` are 104% (inactive), 0.8 and 105%.
Regarding `O=C(CNc1ccccc1N1CCCCC1)N1CCc2ccccc21`, the % elongation is 102% (inactive) and the z-score was 0.1. Further, under setting [1], the % elongation was 94%.
On the same counts, the results for `O=C1C(Nc2ccc(O)cc2)=C(n2nnc3ccccc32)C(=O)c2ccccc21` are 79% (active), -2.2 and 79%.
On the same counts, the results for `CCn1c(=O)c(=O)n(CC)c2cc(N3CCCCC3)c(NC(=O)c3ccccc3)cc21` are 101% (inactive), 0.2 and 102%.
On the same counts, the results for `CCOc1ccc2nc(NC(=O)c3ccccc3OC)sc2c1` are 99% (inactive), -0.1 and 92%.
For `O=C(c1cccc(Cl)c1)N1CCN(CCc2ccncc2)CC1`, the % elongation is 21% (active) and the z-score is -6.3. Besides, the % elongation under setting [1] is 37%.
On the same counts, the results for `NC(=O)C1CCN(C(=S)Nc2ccccc2)CC1` are 103% (inactive), 1.1 and 103%.
Regarding `CCOC(=O)c1cnc2c(C)cc(C)cc2c1Nc1ccc(N2CCOCC2)cc1`, the % elongation was 107% (inactive) and the z-score was 0.5. The % elongation under setting [1] stood at 110%.
On the same counts, the results for `CCC(C)NC(=O)C1c2ccccc2C(=O)N1Cc1ccccc1` (stereo not drawn) are 102% (inactive), 0.2 and 102%.
On the same counts, the results for `C/C(=N\c1ccccn1)C1=C(O)c2ccccc2C1=O` are 98% (inactive), -1 and 97%.
As to `NCC1OC(OC2C(N)CC(N)C(O)C2O[C@@H]2O[C@H](CO)[C@H](O)C2O)C(N)C(O)C1O` (stereo partly drawn), the % elongation was 99% (inactive) and the z-score is -0.1. The % elongation under setting [1] came out at 103%.
On the same counts, the results for `CCN(C(=O)CSc1nnc2scc(-c3cccc(OC)c3)n12)c1ccccc1` are 103% (inactive), 0.2 and 100%.
On the same counts, the results for `CCOc1ccc(OCC(=O)OC(C)C(=O)Nc2ncc(Cl)cc2Cl)cc1` (stereo not drawn) are 106% (inactive), 0.3 and 97%.
On the same counts, the results for `CCOC(=O)c1cnc2c(C)c(C)ccc2c1NCCCN(C)C` are 69% (active), -5 and 53%.
With `COc1ccc(-c2csc(=Nc3ccccc3)n2C)cc1`, the % elongation is 105% (inactive) and the z-score stood at 0.5. In addition, the % elongation under setting [1] was found to be 102%.
Turning to `CCOC(=O)c1c(N)sc2c1CC(C)(C)OC2`, the % elongation is 103% (inactive) and the z-score worked out at 0.4. In addition, under setting [1], the % elongation turned out to be 106%.
As to `Clc1ccc(/C=N\N2CCN(c3ccccc3)CC2)cc1`, the % elongation is 108% (inactive) and the z-score is 1.3. Under setting [1], the % elongation turned out to be 100%.
On the same counts, the results for `CCSc1nsc(SCC)c1C(=O)O` are 88% (active), -1.5 and 96%.
On the same counts, the results for `Cc1ccc(CSc2oc(-c3cccs3)nc2S(=O)(=O)c2ccc(C)cc2)cc1` are 108% (inactive), 0.8 and 109%.
On the same counts, the results for `CC(=O)Oc1c[n+]([O-])n(-c2ccccc2)n1` are 97% (inactive), -0.6 and 100%.
Consider `O=C(NCc1ccncc1)C1CCN(C(=O)c2cccc(Cl)c2)CC1`, for which the % elongation is 99% (inactive) and the z-score worked out at -0.2. Moreover, the % elongation under setting [1] was found to be 102%.
On the same counts, the results for `CN(C)c1ccc(/C=C(\C#N)NC(=O)c2ccccc2)cc1` are 103% (inactive), 0 and 108%.
On to `CC(C)/C=N/NC(=O)c1ccccc1`, for which the % elongation was 103% (inactive) and the z-score worked out at 0.3. For the same molecule, the % elongation under setting [1] stood at 103%.
On the same counts, the results for `Sc1ccc2ccccc2c1` are 90% (active), -1.5 and 91%.
On the same counts, the results for `CC(C)CCSc1nc2ncn(C)c2c(=O)[nH]1` are 104% (inactive), 0.4 and 108%.
On the same counts, the results for `O=C(CN1C(=O)c2ccccc2C1=O)NN1C(=O)CSC1=S` are 97% (inactive), -0.8 and 106%.
For the molecule `Cc1cc(C)c(C(=O)COC(=O)c2ccc(N(C)C)cc2)c(C)c1`, the % elongation is 104% (inactive) and the z-score was -0.3. The % elongation under setting [1] worked out at 97%.
On the same counts, the results for `CCn1c(C(C)C)n[nH]c1=S` are 103% (inactive), 0.6 and 102%.
With `Cc1c(C(=O)NC(C)CCc2ccccc2)oc2c1C(=O)CCC2` (stereo not drawn), the % elongation was 102% (inactive) and the z-score came out at 0. In addition, the % elongation under setting [1] came out at 102%.
On the same counts, the results for `O=C1Cc2ccccc2C(=O)N1Cc1ccccn1` are 85% (active), -1.9 and 83%.
On the same counts, the results for `O=C(CCc1nc(CN2CCN(S(=O)(=O)c3ccc(F)cc3)CC2)no1)N1CCCCC1` are 109% (inactive), 0.3 and 112%.
On the same counts, the results for `COc1cc(/C=N/NS(=O)(=O)c2cc(C)ccc2C)cc(OC)c1O` are 104% (inactive), 0.3 and 124%.
With `O=C(CCC(=O)c1ccccc1)c1ccccc1`, the % elongation is 100% (inactive) and the z-score came out at 0.1. In addition, the % elongation under setting [1] turned out to be 102%.
On the same counts, the results for `CC(NC(=O)C1CCCN1C(=O)c1cccs1)c1ccc(-n2ccnc2)cc1` (stereo not drawn) are 100% (inactive), -0.2 and 104%.
On the same counts, the results for `CC(C)n1c(-c2ccncc2)n[nH]c1=S` are 102% (inactive), 0.7 and 103%.
On the same counts, the results for `CCc1ccccc1N1CC(c2nc3ccccc3n2CCCCOc2ccccc2)CC1=O` (stereo not drawn) are 63% (active), -7.7 and 68%.
For `O=C(Nc1ccccc1)C(=S)Nc1ccccc1`, the % elongation is 87% (active) and the z-score was -1.9. Under setting [1], the % elongation was determined as 88%.
On the same counts, the results for `COc1ccccc1NC(=O)Nc1cc(C(C)(C)C)nn1-c1ccccc1` are 105% (inactive), 0.5 and 102%.
On the same counts, the results for `COC(=O)C1=CN(CCc2ccccc2)C=C(C(=O)OC)C1C(=O)OC` are 107% (inactive), 0.6 and 108%.
On the same counts, the results for `CCOc1ccc(-c2ccc(NS(=O)(=O)c3ccccc3)cc2)nn1` are 102% (inactive), 0.9 and 104%.
Take `CCOc1ccccc1N(CC)C(=O)Nc1cn(C)c(=O)c2ccccc12`: the % elongation was 103% (inactive) and the z-score is -0.7. Under setting [1], the % elongation worked out at 104%.
For the molecule `CCCc1nc2c3ccccc3ncn2n1`, the % elongation is 105% (inactive) and the z-score was 0.4. In addition, the % elongation under setting [1] is 113%.
Take `CCC(=O)c1ccc(OCC(=O)NC2CCCCC2C)cc1` (stereo not drawn): the % elongation is 101% (inactive) and the z-score was determined as -0.4. Moreover, the % elongation under setting [1] was 93%.
On the same counts, the results for `O=C(Nc1ccc(S(=O)(=O)C(F)F)cc1)c1cccnc1N1CCCC1` are 102% (inactive), -0.3 and 104%.
On the same counts, the results for `C=CCSc1nnc(NC(=O)CSc2nc(C)cc(=O)[nH]2)s1` are 88% (active), -4 and 65%.
On the same counts, the results for `COc1ccc(C(C#N)OC(C)=O)c(OCc2ccccc2)c1OC` (stereo not drawn) are 105% (inactive), 0.2 and 102%.
As for `CC(C)(C)C1C/C(=C/c2ccco2)C(=O)/C(=C/c2ccco2)C1` (stereo not drawn), the % elongation is 76% (inactive) and the z-score was -3.3. Moreover, under setting [1], the % elongation was determined as 189%.
On the same counts, the results for `O=C(NC1CCCCC1)c1ccc(-n2ccc3ccccc32)s1` are 100% (inactive), -0.2 and 101%.
On the same counts, the results for `COc1ccc(Cl)cc1N(C)C(=O)c1cc2c(=O)oc3ccc(C)cc3c2s1` are 107% (inactive), 0.4 and 113%.
Consider `COc1ccc(OC)c(C(=O)c2ccc(C(=O)O)cc2)c1`, for which the % elongation is 102% (inactive) and the z-score amounted to 0.4. For the same molecule, under setting [1], the % elongation amounted to 100%.
For the molecule `CC1(C)CC(=O)C=C(Nc2sc3c(c2C#N)CCCC3)C1`, the % elongation is 98% (inactive) and the z-score is -1. Moreover, the % elongation under setting [1] came out at 97%.
